Nrf2 inh = Nrf2 qHTS screen for inhibitors; A549 ARE-Fluc reporter, luciferase luminescence, 18-24 h; Potency, µM (titrated, usually from 46 µM), without a hit: at the top dose activity change, negative = inhibition, hits mostly inhibitors; 360,000 tested, 2.1% active; further: on the % scale 0 is the no-effect control and ±100 the full control effect; nearly all actives have a fitted effect of over 60% in size
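Quantitative HTS in A549 cells stably bearing an antioxidant response element-firefly luciferase construct. Inhibition of Nrf2-driven transcription was scored by luminescence after 18-24 h of compound exposure at 37 °C.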
ATXN2 expr inh = Primary qHTS for Inhibitors of ATXN expression. HEK-293 ATXN2-luciferase reporter, luminescence, 24 h. Potency, µM (highest dose often 57 µM), for inactives: at the top dose activity change, negative = inhibition, most hits filed as inhibitors. 360,000 tested, 0.72% active; further: on the % scale 0 is the no-effect control and ±100 the full control effect; nearly all actives have a fitted effect of over 55% in size
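qHTS (up to 57 uM final) was run with 24 h compound exposure of reporter cells at 37 °C. Each well was multiplexed: SteadyGlo luminescence measured ATXN2-luciferase expression after a fluorogenic Gly-Phe-AFC viability readout (25 uM final).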
A549 viability = Nrf2 qHTS screen for inhibitors: counterscreen for cytotoxicity; AID 504648, 2011; Potency, µM (doses to about 46 µM), without a hit: at the top dose activity change, negative = cytotoxicity, hits mostly inhibitors; 390,000 tested, 0.16% active; A549 ARE-Fluc cells, CellTiter-Fluor viability, 18-24 h; further: on the % scale 0 is the no-effect control and ±100 the full control effect
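A549 ARE-Fluc cells in 5% FBS OPTI-MEM, 5000 cells/well, rested 2 h then exposed to compounds in concentration-response for 18-24 h at 37 °C. Viability by CellTiter-Fluor fluorescence (Ex 405/Em 525) after 30 min; luciferase luminescence (BugLite, 15 min, RT) read afterwards.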
Nrf2 activator = qHTS of Nrf2 Activators; AREc32 ARE-luciferase reporter (MCF7-derived line), luminescence, 24 h; Potency, µM (doses to about 46.1 µM), for the others: top-dose activation, usual class: activators; 410,000 tested, 0.31% active; AID 624171, 2012; further: % of control where 0% means no effect; nearly all actives have a fitted effect of over 65% in size
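Luciferase luminescence (Steady-Glo, 30 min at room temperature) served as the read-out of ARE activation in AREc32 cells treated with compounds for 24 hr at 37 deg C.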
ATXN viability = Viability Counterscreen for Primary qHTS for Inhibitors of ATXN expression | S2 cells (HEK-293 line with an ATXN2-luciferase reporter) viability, CellTiter-Fluor protease fluorescence, 24 h | Potency, µM (highest dose often 56.7 µM), usual class: cytotoxic | 400,000 tested, 0.49% active; further: nearly all actives have a fitted effect of over 40% in size
Starred values were filed as active, the others as inactive; i = inactive; u = inconclusive; x = no result given; [ ] = another dose, or the depositor's remark. Hits are enriched below; roughly 2.9% of the tested compounds scored in any of these assays. The call rests on the fitted dose curve; in most records, active means well fitted curve in the direction sought with a large enough effect; inconclusive means small, poorly fitted or top-dose-only effect, or another doubt; inactive means no such curve, though single readings can be large; an effect the other way counts as inactive or inconclusive. Potency means the concentration at half of the fitted maximal effect.

SMILES	Nrf2 inh	ATXN2 expr inh	A549 viability	Nrf2 activator	ATXN viability
CC(/C=N/n1c(-c2ccc(Cl)cc2)n[nH]c1=S)=C\c1ccco1	13%	-9%	-7%	2.8µM*	i
COc1cccc(-c2nn(C)c3sc(C(=O)NCCCN(C)Cc4ccccc4)cc23)c1	4%	28µM*	-17%	3%	u
O=C1C=C(N(CCO)Cc2ccccc2)c2ccccc2C1=O	21µM*	27µM*	23µM*	-3%	x
CS(=O)(=O)c1ccc(C(=O)OCC(=O)N2CCN(CCC3CCCCC3)CC2)cc1[N+](=O)[O-]	x	3.5µM*	x	-5%	u
O=C(N/N=C/c1ccc(O)cc1O)c1ccc(NC(=O)C2CCCCC2)cc1	u	5.6µM*	-21%	3%	u
COc1ccccc1-c1cc(C(F)(F)F)nc(S(=O)(=O)CCCC(=O)N2CCOCC2)n1	u	u	-7%	u	18µM*
CCOC(=O)C1=C(c2ccccc2)N=c2sc(=Cc3cc(OC)c(OC)c(OC)c3)c(=O)n2C1c1cccs1 (configuration not stated)	x	10%	x	-1%	i
COc1ccc(CN(Cc2ccccc2)C(=O)c2ccccc2N)cc1COc1ccc(NC(C)=O)cc1	-10%	x	-2%	x	x
Cn1c(NC(=O)c2ccc(Br)o2)cc(=O)n(C)c1=O	x	7%	2%	11µM*	i
N[C@H](C(=O)O)c1ccc(O)cc1	x	1%[25.6 µM]	x	x	i
O=[N+]([O-])c1cc(S(=O)(=O)NCCN2CCOCC2)ccc1Sc1nnnn1-c1ccccc1	u	-31%	-6%	u	u
CCN(CC)c1ccc(/C=N/NC(=O)c2ccc3nc[nH]c3c2)c(O)c1	2%	2.8µM*	1%	0%	i
COc1ccc(-c2nc(NC(=O)c3ccc(OCC(=O)Nc4ccc(F)cc4)c(OC)c3)sc2C)cc1	15µM*	u	u	0%	x
CCN(CC)C(=O)Cn1c(=O)cc(C)c2c(C)nn(C)c21	19%	-7%	2%	0%	i
O=C(Nc1ccc(N2CCN(C(=O)c3ccco3)CC2)c(Cl)c1)c1cc2ccccc2o1	18µM*	20µM*	u	0%	x
COc1ccc2cc(-c3nc(-c4ccc(S(C)=O)cc4)[nH]c3-c3ccncc3)ccc2c1 (configuration not stated)	x	-17%	x	x	x
Cc1ncc2c(c1CNC(=O)c1cncs1)CCN(C(=O)c1ccsc1)C2	x	x	x	x	i
COc1cc2c(cc1OC)C(c1ccc(-c3ccc(Cl)c(Cl)c3)o1)=NCC2	9.2µM*	u	x	3%	i
O=C(Cn1nc(N2CCN(c3ccccc3)CC2)ccc1=O)Nc1ccc(F)cc1F	1%	-14%	-3%	3%	i
CCc1nnc(NC(=O)c2nc(S(=O)(=O)Cc3cccc(C)c3)ncc2Cl)s1	23µM*	u	u	-2%	u
Cc1ccc(C)c(NC(=S)NCCSc2ccc(Cl)cc2)c1	-14%	-23%	u	-1%	i
CCOC(=O)c1cnc2ccc(OCC)cc2c1NCc1ccccc1OC	6.5µM*	u	12µM*	0%	u
CCN1CCCC1CNCc1cc2c(OC)c(OC)c(OC)cc2nc1N(C)C (configuration not stated)	x	x	x	x	i
Cc1nc2cc(NC(=O)[C@@H]3C[C@@H](Sc4ccccn4)CN3Cc3cccc(Cl)c3)ccc2s1	x	x	x	x	i
Cc1cc2occ(CC(=O)N(C)CC(=O)Nc3c(C)cccc3C)c2cc1C	-3%	-21%	0%	-1%	i
Cc1[nH]n(-c2cccc3ccccc23)c(=O)c1/C=N/NC(=O)c1cccc([N+](=O)[O-])c1	4%	20µM*	-15%	0%	u
CCC(O)CNC(=O)c1cnn(-c2nccc(-c3cc(C)sc3C)n2)c1C1CC1 (configuration not stated)	x	x	x	x	i

Screening results: PubChem, National Center for Advancing Translational Sciences (NCATS)
